Compound activity as filed in PubChem BioAssay.
TDP1 cell CPT – DT40-hTDP1 cell growth loss with CPT. chicken DT40 Tdp1-/-;hTDP1 cells + 20 nM CPT, ATP luminescence, 48 h. Potency, µM (titrated, usually from 46.2 µM), for inactives: at the highest dose activity change, negative = growth inhibition, hits mostly inhibitors. 420,000 compounds, 12% hits. AID 686979; further: on the % scale 0 is the no-effect control and ±100 the full control effect; nearly all actives have a fitted effect of over 55% in size
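Chicken DT40 Tdp1-/- cells stably complemented with human TDP1 were seeded at 400 cells/well in medium containing 20 nM camptothecin, exposed to pin-transferred compounds, and grown at 37 °C for at least 48 hr. Viability was read as ATP luminescence.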
TDP1 cell noCPT – qHTS for Inhibitors of human tyrosyl-DNA phosphodiesterase 1 (TDP1): qHTS in cells in absence of CPT. DT40 Tdp1-/- hTDP1 cells, no CPT, ATP luminescence, 48 h. Potency, µM (series often up to 46.2 µM), for inactives: top-dose activity change, negative = growth inhibition, hits mostly inhibitors. 420,000 compounds, 15% hits. AID 686978, 2013; further: on the % scale 0 is the no-effect control and ±100 the full control effect; nearly all actives have a fitted effect of over 55% in size
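Seeded 400 DT40-hTDP1 cells/well (vehicle DMSO, no 20 nM CPT); pinned compounds; ≥48 hr at 37 °C; CellTiter-Glo luminescence as viability measure.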
HepG2 tox – counter-screen for TGF-b inhibitors: cytotoxicity in HepG2 cells; Potency, µM (doses to about 46.1 µM), inactives show top-dose activity change, negative = cytotoxicity, most hits filed as cytotoxic; AID 588856; HepG2 CAGA-GFP viability, ATP luminescence, 18 h; 410,000 compounds, 0.76% hits
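HepG2 CAGA-GFP cells (1000/well, DMEM with 1% FBS) received compound, then TGF-beta at 500 pg/mL final, and were incubated 18 hours at 37 degrees C. Viability was read by CellTiter-Glo luminescence. Media-only wells were set as complete cell-killing and DMSO as no toxicity.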
TGFb SMAD3 inh – inhibitors of TGF-b signaling. HepG2 CAGA-GFP TGF-b/SMAD3 reporter, GFP fluorescence, 18 h; TGF-beta stimulated, 500 pg/mL final. Potency, µM (highest dose often 46.1 µM), for inactives: at the top dose activity, negative = inhibition, hits mostly inhibitors. 410,000 compounds, 1.2% hits; further: on the % scale 0 is the no-effect control and ±100 the full control effect; nearly all actives have a fitted effect of over 65% in size
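Inhibition of TGF-beta-driven CAGA-GFP reporter expression in HEPG2 cells is measured by cellular GFP fluorescence after 18 h stimulation with 500 pg/mL recombinant TGF-beta in 1% FBS medium at 37 degrees C.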
HT1080 IDH1KD tx – kills HT-1080 cells with IDH1 knockdown; 360,000 compounds, 2% hits; Potency, µM (highest dose often 46.1 µM), for inactives: top-dose activity, negative = toxicity, hits mostly cytotoxic; HT-1080 IDH1 knockdown viability, ATP luminescence, 48 h;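 further: 0% = DMSO wells and -100% = cell-free medium wells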
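HT-1080-IDH1KD cells (IDH1 knocked down), 750/well in RPMI with 5% FBS, treated with compound 48 h at 37 degrees C. Viability by CellTiter-Glo luminescence, normalised to DMSO and no-cell wells; concentration-response curves classed.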
HT1080-NT tox – kills 2HG-producing HT-1080-NT fibrosarcoma cells | HT-1080-NT fibrosarcoma viability, CellTiter-Glo ATP luminescence, 48 h | Potency, µM (doses to about 46.1 µM), without a hit: top-dose activity, negative = less viability, actives largely listed as cytotoxic | 360,000 compounds, 1.6% hits;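 further: NT is the 2HG producing partner of a matched IDH1 knockdown line; 0% = DMSO-treated cells and -100% = media-only wells without cells; nearly all actives have a fitted effect of over 55% in size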
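Toxicity toward the 2HG-producing NT line was scored as %Activity, normalised to DMSO and no-cell wells, from CellTiter-Glo luminescence after 48 hours' treatment.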
Starred values were filed as active, the others as inactive; ! = a repeat was not active; [ ] = remark or other dose. Shown are actives, neighbours in structure and some others; about 17% of the full set was active somewhere. The call rests on the fitted dose curve; in most records, active means well fitted curve in the direction sought with a large enough effect; inconclusive means small, poorly fitted or top-dose-only effect, or another doubt; inactive means no such curve, though single readings can be large; an effect the other way counts as inactive or inconclusive. Potency means the concentration at half of the fitted maximal effect.

`O=C(Nc1c2c(nn1-c1ccc(F)cc1)CS(=O)(=O)C2)c1ccc2c(c1)OCO2` gave TDP1 cell CPT -7.0%, TDP1 cell noCPT 11.6%, HepG2 tox 3.5%, TGFb SMAD3 inh 6.5%, HT1080 IDH1KD tx 2.5% and HT1080-NT tox 6.2%.
`COc1cccc(-c2ncc3ccccc3c2COC(=O)c2ccco2)c1` gave TDP1 cell CPT inconclusive, TDP1 cell noCPT inconclusive, HepG2 tox -5.8%, TGFb SMAD3 inh -15.2%, HT1080 IDH1KD tx -3.7% and HT1080-NT tox -3.0%.
Screening CCCNC(=O)c1cc(-c2ccco2)on1 returned TDP1 cell CPT 9.2µM*, TDP1 cell noCPT 9.2µM*, HepG2 tox -7.0%, TGFb SMAD3 inh 35.2%, HT1080 IDH1KD tx inconclusive and HT1080-NT tox -29.7%.
`COc1cc(OC)c2c(-c3ccccc3)cc(=O)oc2c1C(CCN1CCCC(C)C1)c1ccc2c(c1)OCO2` (stereo not drawn) gave TDP1 cell CPT inconclusive, TDP1 cell noCPT 23.1µM*, HepG2 tox -19.5%, TGFb SMAD3 inh inconclusive, HT1080 IDH1KD tx -26.2% and HT1080-NT tox inconclusive.
`O=C(NNc1cccc(Cl)n1)Nc1ccc(Cl)cc1` gave TDP1 cell CPT inconclusive, TDP1 cell noCPT -24.5%, HepG2 tox -13.5%, TGFb SMAD3 inh -8.1%, HT1080 IDH1KD tx -18.6% and HT1080-NT tox -12.0%.
CC1CN(C(=O)c2ccc(-c3cccc(C(F)(F)F)c3)o2)CC(C)O1 (stereo not drawn) was read as TDP1 cell CPT inconclusive, TDP1 cell noCPT 13µM*, HepG2 tox 11.9%, TGFb SMAD3 inh 1.3%, HT1080 IDH1KD tx -10.4% and HT1080-NT tox 8.6%.
For FC(F)(F)COc1nc(N2CCOCC2)nc(N(c2ccccc2)c2ccccc2)n1 the results were TDP1 cell CPT inconclusive, TDP1 cell noCPT 20.6µM*, HepG2 tox -20.2%, TGFb SMAD3 inh inconclusive, HT1080 IDH1KD tx inconclusive and HT1080-NT tox inconclusive.
C[C@H](NC(=O)c1[nH]cnc1C(=O)Nc1ccc(Cl)cc1)c1ccccc1 was read as TDP1 cell CPT inconclusive, TDP1 cell noCPT inconclusive, HepG2 tox -77.0%, TGFb SMAD3 inh inconclusive, HT1080 IDH1KD tx inconclusive and HT1080-NT tox inconclusive.
CCOC(=O)c1ccccc1NC(=O)N1CC(C)Oc2ccc(C)cc21 (stereo not drawn) was read as TDP1 cell CPT inconclusive, TDP1 cell noCPT inconclusive, HepG2 tox -26.8% and TGFb SMAD3 inh inconclusive.
Cc1csc(=O)n1CCC(=O)OCC(=O)NNC(=O)c1ccccc1 was read as TDP1 cell CPT 2.6%, TDP1 cell noCPT -3.8%, HepG2 tox -1.8%, TGFb SMAD3 inh -4.6%, HT1080 IDH1KD tx 16.6% and HT1080-NT tox 19.3%.
For COc1cccc(C2=C(C(C)=O)Sc3nncn3N2C(C)=O)c1 the results were TDP1 cell CPT inconclusive, TDP1 cell noCPT 23.1µM*, HepG2 tox -75.4% and TGFb SMAD3 inh inconclusive.
For CC(Oc1cccnc1[N+](=O)[O-])C(=O)Nc1cccc(Cl)c1 (stereo not drawn) the results were TDP1 cell CPT -17.9%, TDP1 cell noCPT inconclusive, HepG2 tox -3.0%, TGFb SMAD3 inh -6.7%, HT1080 IDH1KD tx 0.0% and HT1080-NT tox 3.7%.
For Cc1ccc(S(=O)(=O)N2C[C@@H]3[C@H]4CC[C@H](C4)[C@@H]3[C@@H](C)C2CC(=O)c2ccccc2)cc1 (stereo partly drawn) the results were TDP1 cell CPT inconclusive, TDP1 cell noCPT 23.1µM*, HepG2 tox -4.6%, TGFb SMAD3 inh -7.4%, HT1080 IDH1KD tx -4.9% and HT1080-NT tox inconclusive.
`O=S(=O)(NCCc1csc(-c2ccc(C(F)(F)F)cc2)n1)c1ccc2c(c1)OCCO2` gave TDP1 cell CPT 18.4µM*, TDP1 cell noCPT 14.6µM*, HepG2 tox -25.1%, TGFb SMAD3 inh inconclusive, HT1080 IDH1KD tx -2.5% and HT1080-NT tox -4.1%.
Screening Cc1cc(C(=O)COc2cccc(-n3cnnn3)c2)c(C)n1-c1ccccc1 returned TDP1 cell CPT 23.1µM*, TDP1 cell noCPT 20.6µM*, HepG2 tox 6.0%, TGFb SMAD3 inh -7.0%, HT1080 IDH1KD tx -28.8% and HT1080-NT tox -13.0%.
Screening CN1CCN(c2nc3ccccc3nc2C(C#N)C(=O)OC2CCCCC2)CC1 (stereo not drawn) returned TDP1 cell CPT 29.1µM*, TDP1 cell noCPT inconclusive, HepG2 tox -40.6%, TGFb SMAD3 inh inconclusive, HT1080 IDH1KD tx 1.9% and HT1080-NT tox -6.5%.
Screening Nc1nc(N)c2cc(S(=O)(=O)c3ccc4ccccc4c3)ccc2n1 returned TDP1 cell CPT inconclusive, TDP1 cell noCPT 1.84µM*, HepG2 tox -74.6%, TGFb SMAD3 inh inconclusive, HT1080 IDH1KD tx 3.26µM* and HT1080-NT tox 8.2µM*.
COC(=O)c1ccc(CCc2cc(O)ccc2O)cc1 was read as TDP1 cell CPT 2.91µM*, TDP1 cell noCPT 5.17µM*, HepG2 tox -9.6%, TGFb SMAD3 inh 0.0%, HT1080 IDH1KD tx inconclusive and HT1080-NT tox 25.9µM*.
COc1c(N2CCN(C(=S)NC3CC4CCC3C4)C(C)C2)c(F)cc2c(=O)c(C(=O)O)cn(C3CC3)c12 (stereo not drawn) was read as TDP1 cell CPT 23.1µM*, TDP1 cell noCPT 23.1µM*, HepG2 tox 5.7%, TGFb SMAD3 inh -1.9%, HT1080 IDH1KD tx 15.6% and HT1080-NT tox 6.6%.
For C/C(=N\NC(=O)c1ccn(C)n1)c1cccc(NC(=O)c2ccc(C)s2)c1 the results were TDP1 cell CPT inconclusive, TDP1 cell noCPT inconclusive, HepG2 tox -92.2%, TGFb SMAD3 inh 17.4%, HT1080 IDH1KD tx -0.7% and HT1080-NT tox 0.9%.
For COc1cc(Cl)c(S(=O)(=O)N2CCCC2)cc1Cl the results were TDP1 cell CPT -24.3%, TDP1 cell noCPT inconclusive, HepG2 tox -15.4%, TGFb SMAD3 inh -2.4%, HT1080 IDH1KD tx -4.3% and HT1080-NT tox -12.0%.
`CCCCC[C@@H](C)N1C[C@H](COCc2ccccc2)Oc2cc(N3CC[C@@H](N(C)C)C3)ccc2S1(=O)=O` gave TDP1 cell CPT 23.1µM*, TDP1 cell noCPT 20.6µM*, HT1080 IDH1KD tx 10.3µM* and HT1080-NT tox 11.6µM*.
Screening NS(=O)(=O)c1cccc(C(=O)N2CCCc3ccccc32)c1 returned TDP1 cell CPT -4.4%, TDP1 cell noCPT -20.9%, HepG2 tox -4.7%, TGFb SMAD3 inh 2.2%, HT1080 IDH1KD tx -6.9% and HT1080-NT tox -7.8%.
c1ccc(CN2CCN(c3nc(-c4ccccc4)nc(-n4ccnc4)n3)CC2)cc1 was read as TDP1 cell CPT 16.4µM*, TDP1 cell noCPT 18.4µM*, HepG2 tox -0.5%, TGFb SMAD3 inh inconclusive, HT1080 IDH1KD tx inconclusive and HT1080-NT tox inconclusive.
